Inconclusive results are not listed. The source made the active and inactive calls. Unless noted, calls come from the whole dose curve; as a rule, active = well fitted curve in the direction sought with a large enough effect; inconclusive = small, poorly fitted or top-dose-only effect, or another doubt; inactive = no such curve, though single readings can be large; an effect the other way counts as inactive or inconclusive.
Experiments:
[1] = Cell Viability - BJ (AID 421; calls by dose curve;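 note: potency is the fitted concentration of half-maximal effect; cells exposed to compound for 40 hours at 37 °C before readout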); conditions: BJ fibroblast viability, qHTS
Outline: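 Cytotoxicity in human BJ foreskin fibroblasts is scored as loss of cellular ATP after a 40-hour exposure, measured by luciferase luminescence. Controls are DMSO and 100 uM tamoxifen.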

[2] = Cell Viability - Hek293 (AID 427;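 active = compounds whose dose-response curve shows a full or clear partial loss of cell viability, called from curve shape rather than a numeric limit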;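 note: potency is the fitted concentration of half-maximal effect; cells exposed to compound for 40 hours at 37 °C before reading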); conditions: qHTS
Outline: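 qHTS, human embryonic kidney (adenovirus-transformed) cells; 40 hr cpd, 37 °C; CellTiter-Glo ATP luminescence. Norm: DMSO = 0, 100 uM tamoxifen = 100% inhibition. Hill-fit AC50.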

[3] = Cell Viability - HepG2 (AID 433; calls by dose curve;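 note: potency is the fitted concentration of half-maximal effect; potency for ATP loss meaning cytotoxicity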); conditions: qHTS
Outline: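 HepG2 cells, 1500 per well, treated 40 hr at 37 °C in complete medium; viability from intracellular ATP by CellTiter-Glo luminescence. Normalized to DMSO and 100 uM tamoxifen; AC50 from Hill fit of qHTS concentration-response.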

[4] = Cell Viability - MRC5 (AID 434; calls by dose curve;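 note: potency is the fitted concentration of half-maximal effect; potency reflects cytotoxicity seen as loss of intracellular ATP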); conditions: MRC5 lung fibroblast viability, qHTS
Outline: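 AC50 values come from Hill-equation fits of intracellular ATP loss, measured by CellTiter-Glo luminescence. Normal lung fibroblasts (MRC5) had 40 hr compound treatment at 37 C, normalized between DMSO and 100 uM tamoxifen.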

[5] = Cell Viability - SK-N-SH (AID 435; calls by dose curve;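 note: potency is the fitted concentration of half-maximal effect; compound exposure lasted 40 h at 37 °C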); conditions: SK-N-SH neuroblastoma cell viability qHTS
Outline: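 SK-N-SH neuroblastoma cells (1500/well) treated 40 h at 37 °C in complete medium; viability read as cellular ATP by CellTiter-Glo luminescence. Normalized to DMSO and 100 uM tamoxifen; AC50 from Hill fits of qHTS concentration-response.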

[6] = Cell Viability - N2a (AID 540); conditions: N2a mouse neuroblastoma cell viability; activity change, negative = cytotoxicity: at 92.2 µM (top of the series);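 note: plate controls were DMSO alone for no effect and tamoxifen control for full effect; nearly all actives have a fitted effect of over 45% in size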
Outline: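 In this qHTS cytotoxicity screen, ATP-dependent luciferase luminescence reports viable N2a cells after a 40 hr compound exposure in complete culture medium. Potencies are AC50 values from standard Hill equation fits.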

[7] = Cell Viability - NIH 3T3 (AID 541); conditions: NIH 3T3 cell viability, qHTS; activity change, negative = cytotoxicity: at 92.2 µM (top of the series);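 note: plate controls were DMSO alone for no effect and tamoxifen positive control for full effect; nearly all actives have a fitted effect of over 25% in size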
Outline: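 In this cytotoxicity screen, acute toxicity is scored as an ATP drop measured by CellTiter-Glo in NIH 3T3 fibroblasts following a 40 hr, 37 °C incubation with compound.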

[8] = Cell Viability - HUV-EC-C (AID 542); conditions: HUV-EC-C endothelial cell viability, qHTS; series mostly up to 92.2 µM; note: % is set by controls: 0 for no effect and ±100 for the full control effect; nearly all actives have a fitted effect of over 35% in size
Outline: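 Concentration-dependent ATP loss in HUV-EC-C cells is the measure. Exposure lasts 40 hr at 37 °C; luminescence follows CellTiter-Glo addition, and Hill fits give AC50.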

[9] = Cell Viability - H-4-II-E (AID 543); conditions: H-4-II-E rat hepatoma viability; series mostly up to 92.2 µM; note: % is set by controls: 0 for no effect and ±100 for the full control effect; nearly all actives have a fitted effect of over 35% in size
Outline: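 AC50 from Hill-modelled qHTS concentration-response curves. H-4-II-E rat hepatoma cells in complete medium, 40 hr exposure at 37 °C, viability by CellTiter-Glo ATP luminescence.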

[10] = Cell Viability - SH-SY5Y (AID 544); conditions: SH-SY5Y neuroblastoma cell viability; viability change, negative = cytotoxic: at 92.2 µM (top of the series); note: nearly all actives have a fitted effect of over 55% in size
Outline: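 Quantitative HTS in SH-SY5Y neuroblastoma cells, 40 hr treatment at 37 °C, ATP content by luciferase luminescence; AC50 from Hill fits.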

[11] = Cell Viability - Renal Proximal Tubule (AID 545); conditions: renal proximal tubule cells viability, primary cells of rat origin; series mostly up to 91.7 µM; note: nearly all actives have a fitted effect of over 40% in size
Outline: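 Rat renal proximal tubule primary cells, 1000/well, exposed to compounds for 40 hr at 37 °C in complete medium; cellular ATP read by CellTiter-Glo luminescence. AC50 from concentration-response fitted with standard Hill equation.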

[12] = Cell Viability - Mesenchymal (AID 546); conditions: mesenchymal cells viability, qHTS; series mostly up to 91.7 µM;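 note: cells exposed to compound for 40 hours before reading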
Outline: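 CellTiter-Glo luminescence (intracellular ATP, 20 min room temperature) after 40 hr compound exposure at 37 °C of 1000 glomerulus-derived human kidney mesenchymal cells/well; AC50 values obtained by fitting qHTS concentration-response data to the Hill equation.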

[13] = Cellular Toxicity (caspase-3) HepG2 (AID 654); conditions: HepG2 caspase-3 activation, luminescence; series mostly up to 92.2 µM;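 note: cells exposed to compound for 16 hours before reading; 0% = DMSO alone and 100% = caspase signal from 100 µM tamoxifen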
Outline: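 Concentration-response AC50 values reflect caspase-3/7 induction in HepG2 cells after 16 hours of compound exposure, quantified by luminescence from liberated aminoluciferin and referenced to 100 uM tamoxifen as full stimulation.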

[14] = Cellular Toxicity (caspase-3) HUV-EC-C (AID 656); conditions: HUV-EC-C cells, caspase-3 activation (apoptosis), vehicle = 0, 100 µM tamoxifen = 100%; series mostly up to 92.2 µM
Outline: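 HUV-EC-C cells (1000/well) in complete medium, compound-treated 16 h at 37 °C; caspase-3/7 activity read by Caspase-Glo 3/7 luminescence. Normalized to DMSO (basal) and 100 uM tamoxifen (100%); AC50 from Hill-equation concentration-response fits.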

[15] = Cellular Toxicity (caspase-3) SHSY5Y (AID 657); conditions: SH-SY5Y caspase-3 activation, DMSO zero, 10 µM staurosporine = 100%; series mostly up to 91.7 µM
Outline: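 SH-SY5Y human neuroblastoma cells, 1500/well, exposed to compound for 16 hours at 37 °C in complete medium. Caspase-3/7 activity read by Caspase-Glo luminescence after 1 hr at room temperature, normalized to DMSO and 10 uM staurosporine; AC50 from Hill fit.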

[16] = Cellular Toxicity (caspase-3) BJ (AID 658); conditions: BJ fibroblasts, luminescence, normalized: DMSO 0%, staurosporine 100%; series mostly up to 91.7 µM
Outline: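 Caspase-Glo 3/7 luminescence, read 1 hr after reagent at room temperature, in normal BJ fibroblasts exposed 16 hours at 37 °C. AC50 values from Hill-equation concentration-response, scaled between DMSO basal and 10 uM staurosporine as 100%.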

[17] = Cellular Toxicity (caspase-3) MRC-5 (AID 659); conditions: MRC-5 cells, luminescence, normalized: DMSO 0%, 10 µM staurosporine 100%; series mostly up to 91.7 µM
Outline: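 Luminescent Caspase-Glo 3/7 read-out (1 h, room temperature) after a 16 h, 37 °C compound exposure of MRC-5 lung fibroblasts at 1500 cells/well. Concentration-response AC50 from Hill equation; 0% DMSO, 100% 10 uM staurosporine.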

[18] = target: Mitogen-activated protein kinase 10 (Mus musculus) (UniProt Q61831); assay: JNK3 AlphaScreen Assay (AID 530; active = well fitted curve in either direction with a large enough effect, not every such curve was filed as active;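 note: kinase came from lysate of stimulated human HepG2 cells; signal reports phosphorylation of biotinylated GST-cJun 1-79 at Ser73 with 10 µM ATP; % is set by controls: 0 for no effect and ±100 for the full control effect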); conditions: JNK3 lysate, c-Jun phosphorylation; series mostly up to 57.1 µM
Outline: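 Kinase buffer: 20 mM Tris-HCl pH 7.6, 10 mM MgCl2, 1 mM DTT, 0.1 mM Na3VO4, 0.01% Tween-20; ATP 10 uM. Substrate biotin-GST-cJun(1-79), enzyme from activated HepG2 lysates. Detection by Ser73 phospho-antibody AlphaScreen.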

[19] = Cellular Toxicity (caspase-3) Jurkat (AID 655); conditions: Jurkat caspase-3 activation, luminescence; caspase-3 activation: at 92.2 µM (top of the series), DMSO = 0%, tamoxifen = 100%;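 note: cells exposed to compound for 16 h at 37 °C before reading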
Outline: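 Jurkat cells (5000/well) in complete medium exposed 16 h at 37 C; caspase-3/7 activity read by Caspase-Glo luminescence after 20 min at room temperature. Normalized to DMSO and 100 uM tamoxifen; AC50 from Hill fits.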

CC(=O)c1nccs1
inactive: Potency [1] > 92 µM | Potency [2] > 92 µM | Potency [3] > 92 µM | Potency [4] > 92 µM | Potency [5] > 92 µM | activity change, negative = cytotoxicity [6] 2.98% | Potency [7] | Potency [8] | Potency [9] | Potency [10] | Potency [11] | Potency [12] | Potency [13] | outcome [14] | outcome [15] | outcome [16] | outcome [17]

Cc1nc2ccc(Cl)cc2[nH]1
inactive: Potency [1] > 92 µM | Potency [2] > 92 µM | Potency [3] > 92 µM | Potency [5] > 92 µM | outcome [18] | activity change, negative = cytotoxicity [6] -5.91% | Potency [7] | Potency [8] | Potency [9] | Potency [10] | Potency [12] | Potency [13] | caspase-3 activation [19] 0.744% | outcome [14] | outcome [15] | outcome [16] | outcome [17]

CC(C)Nc1ccccc1
inactive: Potency [1] > 92 µM | Potency [2] > 92 µM | Potency [3] > 92 µM | Potency [4] > 92 µM | Potency [5] > 92 µM | outcome [18] | activity change, negative = cytotoxicity [6] -9.13% | Potency [8] | Potency [9] | Potency [10] | Potency [11] | Potency [12] | caspase-3 activation [19] 2.39% | outcome [14] | outcome [15] | outcome [16] | outcome [17]

CCOCCOCC
inactive: Potency [1] > 92 µM | Potency [2] > 92 µM | Potency [3] > 92 µM | Potency [4] > 92 µM | Potency [5] > 92 µM | activity change, negative = cytotoxicity [6] -1.44% | Potency [7] | Potency [8] | Potency [9] | Potency [10] | Potency [11] | Potency [12] | Potency [13] | caspase-3 activation [19] 1.67% | outcome [14] | outcome [15] | outcome [16] | outcome [17]

CC/C=C1/OC(=O)c2ccccc21
inactive: Potency [1] > 92 µM | Potency [2] > 92 µM | Potency [3] > 92 µM | Potency [4] > 92 µM | Potency [5] > 92 µM | outcome [18] | activity change, negative = cytotoxicity [6] 3.1% | Potency [7] | Potency [8] | Potency [9] | Potency [10] | Potency [11] | Potency [12] | Potency [13] | caspase-3 activation [19] -0.618% | outcome [14] | outcome [15] | outcome [16] | outcome [17]

CCCCCO
inactive: Potency [1] > 92 µM | Potency [2] > 92 µM | Potency [3] > 92 µM | Potency [4] > 92 µM | outcome [18] | activity change, negative = cytotoxicity [6] 3.49% | Potency [7] | Potency [8] | Potency [9] | Potency [10] | Potency [11] | Potency [12] | Potency [13] | caspase-3 activation [19] -0.274% | outcome [14] | outcome [15] | outcome [16] | outcome [17]

CC(C)C=O
inactive: Potency [1] > 92 µM | Potency [2] > 92 µM | Potency [3] > 92 µM | Potency [5] > 92 µM | outcome [18] | activity change, negative = cytotoxicity [6] -13.8% | Potency [7] | Potency [8] | Potency [9] | Potency [10] | Potency [11] | Potency [12] | outcome [14] | outcome [15] | outcome [16] | outcome [17]

Cc1cccc(C)c1
inactive: Potency [1] > 92 µM | Potency [2] > 92 µM | Potency [3] > 92 µM | Potency [4] > 92 µM | Potency [5] > 92 µM | activity change, negative = cytotoxicity [6] 2.48% | Potency [7] | Potency [8] | Potency [9] | Potency [10] | Potency [11] | Potency [12] | Potency [13] | caspase-3 activation [19] -2.27% | outcome [15] | outcome [16] | outcome [17]

Cc1cccc2cccnc12
inactive: Potency [1] > 92 µM | Potency [2] > 92 µM | Potency [3] > 92 µM | Potency [4] > 92 µM | Potency [5] > 92 µM | activity change, negative = cytotoxicity [6] -0.348% | Potency [7] | Potency [8] | Potency [9] | Potency [10] | Potency [11] | Potency [12] | Potency [13] | outcome [14] | outcome [15] | outcome [16]

CCCCC(CC)CNCC(CC)CCCC (stereo unspecified)
inactive: Potency [1] > 92 µM | Potency [2] > 92 µM | Potency [3] > 92 µM | Potency [4] > 92 µM | Potency [5] > 92 µM | outcome [18] | activity change, negative = cytotoxicity [6] -7.79% | Potency [8] | Potency [9] | Potency [10] | Potency [11] | Potency [12] | Potency [13] | caspase-3 activation [19] 1.24% | outcome [14] | outcome [15] | outcome [16]

CC(C)=CCl
inactive: Potency [1] > 92 µM | Potency [2] > 92 µM | Potency [3] > 92 µM | Potency [5] > 92 µM | outcome [18] | activity change, negative = cytotoxicity [6] 1.02% | Potency [7] | Potency [8] | Potency [9] | Potency [10] | Potency [11] | Potency [12] | outcome [14] | outcome [15] | outcome [16] | outcome [17]

CCCCCCCCCCCCC1CO1 (stereo unspecified)
inactive: Potency [1] > 92 µM | Potency [2] > 92 µM | Potency [3] > 92 µM | Potency [4] > 92 µM | outcome [18] | activity change, negative = cytotoxicity [6] 6.57% | Potency [7] | Potency [8] | Potency [9] | Potency [10] | Potency [11] | Potency [12] | Potency [13] | caspase-3 activation [19] -0.853% | outcome [14] | outcome [15] | outcome [16] | outcome [17]

Source: PubChem BioAssay (NCATS)
